In PubChem BioAssay (NCATS):
Where “and” joins values, the source holds several entries; their conditions need not be identical. Identical values can stand only once. Inconclusive results are not listed. The call rests on the fitted dose curve; in most records, active means well fitted inhibition curve with a large enough effect; inconclusive means small, poorly fitted or top-dose-only effect; inactive means flat fitted curve, though single readings scatter.

Test: Drug repurposing screens with cells derived from glioblastoma tumor samples (AID 1345199); further: nearly all actives have a fitted effect of over 40% in size
Conditions: GBM patient neurospheres viability, ATP luminescence, 48 h
Method: CD133+ cells were isolated from GBM patient biopsies and cultured as neurospheres. Neurospheres from four patients were used to screen the NCATS pharmaceutical collection (NPC) library of approved drugs and bioactive compounds. […] The neurospheres were incubated with drugs for 48 hours in 1536-well format, then assayed with an ATP content cell viability assay. […] These hits were cherry picked to confirm activity in the four original GBM lines screened plus three other slower growing GMB lines (unable to yield enough cells for a full primary screen). Variable activities of the confirmed primary hits in the different GBM patient lines were observed. The patient line 206 responded to the greatest number of compounds and line 923 responded to the least amount of active compounds.

[1] = at 45.9 µM (top of the series), tumour line B
[2] = at 45.9 µM (top of the series), tumour line D
[3] = at 46 µM (top of the series), tumour line A
[4] = at 46.1 µM (top of the series), tumour line C

Measured: activity, negative = cell killing
On the % scale 0 is the no-effect control and ±100 the full control effect.

CC1CC(OC(=O)C(O)c2ccccc2)CC(C)(C)N1C (configuration not stated)
inactive: at 20 µM (top of the series), tumour line C 14.2% | at 21.2 µM (top of the series), tumour line B 1.64% | at 21.2 µM (top of the series), tumour line D -6.11% | [1] -1.01% | [2] 1.15% | [3] -25.8% | [4] -11%

O=C(O)c1ccccc1-c1ccc(C(F)(F)F)cc1
inactive: [1] -7.48% | [2] -6.37% | [3] -14.4% | [4] 1.99%

O=C1NC(=O)[C@@]2(CCOc3ccc(F)cc32)N1
inactive: [1] -4.87% | [2] 4.44% | [3] -16.6% | [4] -0.68%

Nc1nc2c(ncn2CCC(CO)CO)c(=O)[nH]1
inactive: [1] -8.7% | [2] 3.63% | [4] -21.6%

CCOC(=O)c1ccc(O)cc1
inactive: [1] -7.74% | [2] 6.74% | [4] -0.513%

Cc1cc(CC(=O)O)n(C)c1C(=O)c1ccc(Cl)cc1
inactive: [1] -19.5% and -0.106% | [2] -15.6% and -2.2% | [4] -19.2% and -21.6%

N[C@@H](CSCCCO)C(=O)O
inactive: [1] 0.365% | [2] -10% | [3] -27% | [4] -8.48%

CN(C)CCCO[C@@H]1[C@H]2OC(C)(C)O[C@H]2O[C@@H]1C(O)CO (some centres not stated)
inactive: [1] -1.76% | [2] -18.3% | [4] -10.9%

COc1ccc(S(=O)(=O)Nc2nnc(CC(C)C)s2)cc1
inactive: [1] -4.51% and -11.1% | [2] -10.6% and 2.66% | [3] -18% | [4] -23.9%

NC(=O)c1ncn([C@@H]2O[C@H](CO)[C@@H](O)[C@H]2O)c1N
inactive: [1] -9.5% | [2] -4.13% | [3] -19.7% | [4] -3.52%

Cc1ccc(C(C)C)cc2c(C)ccc1-2
inactive: [1] -9% | [2] 5.15% | [4] -3.49%
